Test results published in PubChem BioAssay AID1063 (University of Pittsburgh Molecular Library Screening Center, 2008).
Screen size: about 200,000 compounds; about 18,000 (9%) were called active. This excerpt belongs to a sample that is enriched for actives. Values without a mark were called inactive. Rule as the data show it: active = inhibition above about 50%; inactive = the rest.

Assay: Leishmania major promastigote growth inhibition, primary screen (AID 1063);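 also: promastigotes grown with compound for 44 hours at 28 °C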
Details: Leishmania major promastigotes, resazurin fluorescence viability; at 10 µM; active compounds read high

| Structure (SMILES) | inhibition |
| --- | --- |
| O=C(c1ccc2c(c1)C(=O)N(c1ccc(Cl)cc1)C2=O)N1CCN(c2ccccn2)CC1 | -5.18% |
| O=C(COC(=O)/C=C/c1ccc(S(=O)(=O)N2CCCCCC2)cc1)NCc1ccccc1Cl | 65.4% (active) |
| CCOC(=O)C1(Cc2cccc(OC)c2)CCN(C(C)COC)CC1 (centres undefined) | 2.55% |
| Cc1noc(C)c1COc1cccc(C(=O)Nc2cccnc2)c1 | 4.43% |
| O=C(CSc1nc(O)c(Cc2ccccc2)c(=O)[nH]1)Nc1nc2c(s1)CCCC2 | 2.85% |
| O=C(c1ccc2ccccc2n1)N1CCN(c2ccccc2Cl)CC1 | -3.63% |
| c1ccc(COc2ccccc2CNCc2cccnc2)cc1 | 75% (active) |
| COCC(C)n1c(C)cc(C(=O)COc2ccc(C)nc2[N+](=O)[O-])c1C (centres undefined) | 3.94% |
| Cc1ccc(S(=O)(=O)CC(=O)Nc2c(C)n(C)n(-c3ccccc3)c2=O)cc1 | 2.54% |
| COc1ccc(NS(=O)(=O)c2ccc(NC(=S)NC(=O)CC(C)C)cc2)cc1 | 96.7% (active) |
| CCCCN(CC)C(=S)Nc1ccc2nc3n(c(=O)c2c1)CCCCC3 | 55.5% (active) |
| Nc1cccc(CCc2nc3ccccc3[nH]2)c1 | -2.96% |
| CC(C)(C)c1ccc(/C=C/C(=O)NC2CCS(=O)(=O)C2)cc1 (centres undefined) | 0.12% |
| CC(OC(=O)c1ccccc1OCc1ccc(Cl)cc1)C(N)=O (centres undefined) | 10.8% |
| CCn1c(COc2ccccc2)nnc1SCC(=O)Nc1ccc2c(c1)OCCO2 | -3.59% |
| CCN(CC)c1ccc(C2C3CCCCC3(O)CCN2CC(=O)Nc2ccccc2)cc1 (centres undefined) | 78.2% (active) |
| O=C(N/N=C/c1ccc([N+](=O)[O-])o1)c1cn(-c2ccccc2)nc1-c1ccc(F)cc1 | 63.2% (active) |
| COC(=O)CN1C(=S)N(c2ccccc2)C(=O)C1CC(=O)Nc1ccc(Cl)cc1 (centres undefined) | 50.4% (active) |
| CCCc1cc(=O)[nH]c(SCC(=O)N2CCN(S(=O)(=O)c3ccc(C)cc3C)CC2)n1 | 63% (active) |
| CCOC(=O)c1c(NC(=O)C2CC=CCC2C(=O)O)sc(C)c1CC (centres undefined) | 0.64% |
| C/C(=N\OC(=O)c1ccccc1)c1c(C)nc2cc(C)ccn12 | 5.76% |
| NS(=O)(=O)c1ccc(CCNC(=O)c2ccc([N+](=O)[O-])cc2[N+](=O)[O-])cc1 | -7.26% |
| CCOC(=O)CNc1nc(Cl)nc(Nc2ccccc2)n1 | 6.65% |
| CCc1ccc(/C=C2\SC(N3CCOCC3)=NC2=O)cc1 | 12.3% |
| COCCN(CCOC)S(=O)(=O)c1ccc(/C(O)=C(\C#N)c2nc3ccccc3[nH]2)cc1 | 1.17% |

| Structure (SMILES) | inhibition |
| --- | --- |
| CSc1ccccc1NC(=O)CN(C)CC(=O)Nc1ccc(Cl)cc1[N+](=O)[O-] | 12% |
| Cc1ccccc1-c1nnc(SCC(=O)NCc2ccc3c(c2)OCO3)n1C | -5.07% |
| COc1cc(Cl)c(S(=O)(=O)n2cnc(C)c2)cc1Cl | 2.35% |
| COc1ccccc1C1=Nc2cccc3cccc(c23)N1 | 69.7% (active) |
| O=C(O)CC(SCC(=O)Nc1ccc(Br)cc1)C(=O)O (centres undefined) | -3.9% |
| CCC(C)(C)NC(=O)C(c1ccccn1)N(C(=O)c1csnn1)c1ccccc1 (centres undefined) | -5.39% |
| C/C(=N\NC(=S)NCc1ccccc1)C1CCCCC1 | 89.9% (active) |
| O=c1[nH]n(-c2cccc(Cl)c2)c2ncccc12 | -7.31% |
| COc1ccc(N(CC(=O)NC2CCCC2)C(=O)CS(=O)CC(=O)Nc2ccc3c(c2)OCO3)cc1 (centres undefined) | -10.1% |
| CC1=CC=CN2C1=NC(=O)CC2(C)C(=O)N(CC(=O)NC1CCCC1)c1ccccc1C (centres undefined) | 2.29% |
| COC(=O)c1cc2n(n1)CCCNC2=O | -4.96% |
| CCOc1cccc(SCc2noc(C(=O)NC(C)C)c2C(=O)O)c1 | -11.1% |
| O=C(/C=C/c1ccccc1[N+](=O)[O-])NCC1CCCO1 (centres undefined) | 64.4% (active) |
| OC(COc1cccc(OCC(O)CN2CCCC2)c1)CN1CCCC1 (centres undefined) | -2.43% |
| Cc1ccc2c(C(=O)CN3CCCC3)c(C)[nH]c2c1 | 8.69% |
| COc1ccc(C(c2nnnn2C2CCCCC2)N2CCN(c3ccccc3F)CC2)cc1 (centres undefined) | 96.8% (active) |
| Nn1c(SCC(=O)Nc2nccs2)nncc1=O | -3.46% |
| CSC1=N/C(=C\c2ccc3c(c2)OCO3)C(=O)S1 | 17.7% |
| CC(C)Cn1c(CCC(=O)O)ccc1-c1cccs1 | 95.5% (active) |
| COc1ccccc1N1CCN(C(=O)c2cc(-c3ccc(Br)cc3)on2)CC1 | -7.17% |
| CC1(C)OC(=O)C(=CNC(CO)C(=O)O)C(=O)O1 (centres undefined) | -4.58% |
| O=C(COC(=O)c1ccc(O)cc1)Nc1nccs1 | 3.69% |
| CN(C)C(CNC(=O)c1cccc(C#N)c1)c1ccco1 (centres undefined) | 3.86% |
| CCCC(=O)C1CCN(Cc2ccccc2)CC1 | 82.8% (active) |
| Cc1cc(NS(=O)(=O)c2ccc(NC(=O)c3cccc(OC(F)F)c3)cc2)nc(C)n1 | -1.79% |

| Structure (SMILES) | inhibition |
| --- | --- |
| O=C(Nc1nc2cc3c(cc2s1)OCCO3)c1cccc(S(=O)(=O)N2CCOCC2)c1 | 99.1% (active) |
| Cc1nc2sc3c(c2c(=O)n1NC(=O)CCl)CCCC3 | -0.99% |
| CN(C)C=NC(=O)c1cccn1-c1ncc(C(F)(F)F)cc1Cl | -3.59% |
| C/C(=N\NC(=O)Cc1ccc(F)cc1)c1ccc(F)cc1 | -7.37% |
| OC(COc1ccc2c(c1)CCC2)CN1CCN(c2cccc(Cl)c2)CC1 (centres undefined) | 98.7% (active) |
| COc1cc(NC(=O)COC(=O)c2cnc(C)cn2)c(C)cc1[N+](=O)[O-] | -4.51% |
| O=C(Cc1c(F)cccc1Cl)Nc1ncc([N+](=O)[O-])s1 | 15.8% |
| Cc1nc2c(-c3ccc(F)cc3)c(C)nn2c(C)c1CCC(=O)NCc1ccco1 | -2.49% |
| Cc1cc(C)cc(C(=O)N2CCN=C2SCc2ccc([N+](=O)[O-])cc2)c1 | 20.5% |
| NS(=O)(=O)c1cccc(NC(=O)COC(=O)/C=C/c2ccco2)c1 | -5.99% |
| COc1ccc(C)cc1Nc1nc(-c2c(C)[nH]c3ccccc23)cs1 | 97.8% (active) |
| O=C(OCC(=O)N1CCOCC1)c1ccc(N2CCOCC2)c([N+](=O)[O-])c1 | 0.36% |
| CC(C)(C)C(=O)NC(NC(=S)Nc1ccc(S(N)(=O)=O)cc1)C(Cl)(Cl)Cl (centres undefined) | 2.02% |
| OC(COc1cccc2ccccc12)CN1CCN(c2ccccn2)CC1 (centres undefined) | -1.28% |
| Cc1nccc(-c2ccc(-n3c(C)ccc3C)cc2)n1 | 41.6% |
| CN(C)c1ccc(/C=N/NC(=O)C(O)c2ccc(Br)cc2)cc1 (centres undefined) | 4.17% |
| CC(C)(C)c1ccc(C(=O)NCc2nnc(SCC(=O)N3CCCc4ccccc43)n2-c2ccccc2)cc1 | -4.1% |
| Cc1ccccc1CSc1nnc(-c2ccccc2)c(=O)[nH]1 | -8.07% |
| O=C(Nc1cccc(CCc2ccccn2)c1)c1ccc(Cl)cc1 | 2.49% |
| COc1cc(OC)c(C2=NOC(C(=O)Nc3c(C)n(C)n(-c4ccccc4)c3=O)C2)cc1Cl (centres undefined) | -5.3% |
| CC(C)(C)c1ccc(C(=O)CSc2ncn[nH]2)cc1 | -1.37% |
| COc1cccc(OC)c1C(=O)OCC(=O)/C(C#N)=C(\C)N | -3.93% |
| N#Cc1c(NC(=O)C2CC(Cl)=CCC2C(=O)O)sc2c1CCCCC2 (centres undefined) | -8.36% |
| COCCCNC(=O)C1CCC(CNS(=O)(=O)c2ccc(OC)cc2)CC1 (centres undefined) | -4.6% |
| CCCc1cc(=O)[nH]c(SCC(=O)OCc2ccccc2)n1 | 1.09% |

| Structure (SMILES) | inhibition |
| --- | --- |
| O=c1[nH]oc(O)c1-c1ncc(C(F)(F)F)cc1Cl | -7.85% |
| COc1ccc(/C=N/NC(=O)c2cccc(C(F)(F)F)c2)cc1 | 12% |
| CCCc1[nH]nc2c1C(c1ccc(OC(=O)c3ccco3)cc1)C(C#N)=C(N)O2 (centres undefined) | 15.8% |
| c1coc(CNc2ncnc3ccccc23)c1 | 32.3% |
| CCN(CC)CCN(C(=O)c1cccc([N+](=O)[O-])c1)c1nc2ccc(OC)cc2s1 | 1.41% |
| Cc1cc(NC(=O)CSc2nnc(Nc3ccccc3F)s2)no1 | 0.51% |
| CCC1(CC)NC(=O)N(CC(=O)OCC(=O)NC(=O)c2ccccc2)C1=O | 10.3% |
| O=C(Nc1cc(S(=O)(=O)N2CCOCC2)ccc1Cl)c1cc(=O)c2ccccc2o1 | 31.5% |
| COC(=O)c1ccc(/C=N/N2C(C)CCCC2C)cc1 (centres undefined) | 1.84% |
| O=C(c1ccc(Cl)c(Cl)c1)N1CCCC1 | -4.87% |
| CC(C)c1nc(-c2ccccn2)no1 | -3.52% |
| Cn1cc(S(=O)(=O)N2CCC(Cc3ccccc3)CC2)c(=O)n(C)c1=O | -5.82% |
| C=CCn1c2ccccc2c2nnc(SCc3[nH]c(=O)[nH]c3C(=O)CCCCC(=O)OCC)nc21 | 4.8% |
| O=C(O)c1cnn2c(C(F)(F)F)cc(-c3ccccc3)nc12 | -4.02% |
| CCC(=O)Nc1nc2ccccc2n1Cc1ccccc1C | 97.5% (active) |
| COc1ccc(CNCCCO)cc1OC | -3.13% |
| Nn1cnnc1N/N=C/c1cc([N+](=O)[O-])c(Cl)cc1Cl | 64.3% (active) |
| CC(C)c1ccc(N2CCN(C(=O)c3ccccc3NC(=O)/C=C(\C(=O)O)c3ccccc3)CC2)cc1 | 100% (active) |
| CN(c1ccccc1)S(=O)(=O)c1ccc(Cl)c(C(=O)NCCc2c[nH]c3ccccc23)c1 | 95.2% (active) |
| Cc1ccc(-c2nnc(SCC(=O)N/N=C/c3cccs3)n2-c2ccc(C)cc2)cc1 | 32% |
| N#CC1=C(N)OC2=C(C(=O)CCC2)C1C1CC=CCC1 (centres undefined) | 4.1% |
| O=c1oc(-c2ccco2)nc2sc3c(c12)CCCCC3 | -6.27% |
| O=C(CP(=O)(c1ccccc1)c1ccccc1)N1CCOCC1 | -9.31% |
| CN1CCN(/N=C/c2ccc(-c3ccc([N+](=O)[O-])cc3)o2)CC1 | -3.39% |
